Experimental data from PubChem BioAssay (Tox21).
Inconclusive results are not listed. Active and inactive are the calls of the source. Unless noted, calls follow the shape of the full dose curve.

Key:
[1] = Nuclear factor erythroid 2-related factor 2/antioxidant responsive element (Nrf2/ARE) small molecule agonists: luciferase reporter gene qHTS assay in human keratinocytes (AID 1919969); also: nearly all actives have a fitted effect of over 35% in size
[2] = target: Gonadotropin-releasing hormone receptor (Homo sapiens) (UniProt P30968); assay: Human gonadotropin-releasing hormone receptor (GnRHR) small molecule agonists, calcium flux assay in GnRHR-HEK293 cells (AID 1920063); also: nearly all actives have a fitted effect of over 35% in size
Sequence of Gonadotropin-releasing hormone receptor (Homo sapiens) (P30968 whole entry, looked up): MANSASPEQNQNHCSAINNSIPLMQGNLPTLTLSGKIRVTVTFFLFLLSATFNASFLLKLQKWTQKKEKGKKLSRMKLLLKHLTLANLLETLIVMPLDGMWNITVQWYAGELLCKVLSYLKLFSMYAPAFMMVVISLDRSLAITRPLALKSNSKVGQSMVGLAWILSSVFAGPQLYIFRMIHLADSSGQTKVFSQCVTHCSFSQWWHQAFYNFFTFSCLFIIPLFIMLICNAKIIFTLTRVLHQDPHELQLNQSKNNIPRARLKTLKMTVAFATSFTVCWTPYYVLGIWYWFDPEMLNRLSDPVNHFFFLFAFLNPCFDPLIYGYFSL
How it was run: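 HEK293 cells stably expressing human GnRHR were plated 18 h at 37 °C, loaded with calcium dye 1 h at 37 °C, then given compound in agonist mode; fluorescence (Ex/Em 480/540) read kinetically for 3 min at 1 s intervals.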

[3] = target: KiSS-1 receptor (Homo sapiens) (UniProt Q969F8); assay: Human kisspeptin (KISS1R) small molecule agonists, calcium flux assay in KISS1R-HEK293 cells (AID 1920064; active = well fitted activation curve with a large enough effect in the repeat runs)
Sequence of KiSS-1 receptor (Homo sapiens) (Q969F8 whole entry, looked up): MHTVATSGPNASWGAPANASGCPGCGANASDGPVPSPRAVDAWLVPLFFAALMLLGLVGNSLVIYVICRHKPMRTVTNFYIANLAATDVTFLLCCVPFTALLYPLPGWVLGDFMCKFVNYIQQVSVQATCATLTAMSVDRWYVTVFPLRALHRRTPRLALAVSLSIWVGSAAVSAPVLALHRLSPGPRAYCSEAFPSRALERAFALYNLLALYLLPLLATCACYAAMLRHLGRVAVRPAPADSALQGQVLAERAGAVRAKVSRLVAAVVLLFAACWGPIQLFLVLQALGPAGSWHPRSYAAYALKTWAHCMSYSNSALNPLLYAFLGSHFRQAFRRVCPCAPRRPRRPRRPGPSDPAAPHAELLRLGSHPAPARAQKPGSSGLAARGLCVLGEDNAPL
How it was run: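 HEK293 cells stably expressing human KISS1R were plated 18 h at 37 °C, loaded with calcium dye for 1 h at 37 °C, then given compound by pin tool. Fluorescence (Ex/Em 480/540) was read kinetically for 3 min.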

[4] = G protein-coupled receptor (GPCR) small molecule agonists, calcium flux assay: HEK293 wild type cell line counter screen (AID 1920065)
How it was run: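 Cells were plated and cultured 18 h at 37 C/5% CO2, then loaded with calcium dye for 1 h at 37 C. Compounds in DMSO were pin-transferred in agonist mode, and fluorescence (Ex/Em 480/540) was read kinetically for 3 min at 1 s intervals.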

[5] = p53 small molecule agonists, cell-based qHTS assay with human liver microsomes (AID 1963577);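 also: p53 response element beta-lactamase reporter cells with liver microsomes plus NADPH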
How it was run: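 p53RE-bla cells; 5 h settle, 37 C/5% CO2; cpd + HLM 0.5 mg/mL + NADPH 0.5 mg/mL (final); 16 h 37 C; LiveBLAzer 2 h RT dark; fluorescence readout.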

[6] = p53 small molecule agonists, cell-based qHTS assay with rat liver microsomes (AID 1963578)
How it was run: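 Rat liver microsome activation: microsomes 0.5 mg/mL, NADPH 0.5 mg/mL final; p53RE-bla cells, 16 h 37 C; LiveBLAzer readout, 2 h RT dark.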

[7] = p53 small molecule agonists, cell-based qHTS assay with human liver microsomes: qHTS cell viability counter screen (AID 1963579); also: nearly all actives have a fitted effect of over 45% in size
How it was run: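 Luminescent CellTiter-Glo read-out, 30 min at room temperature, gauged cytotoxicity in p53RE-bla cells exposed 16 h at 37 C to DMSO-dissolved compounds with metabolic activation by human liver microsomes and NADPH, each 0.5 mg/mL final.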

[8] = p53 small molecule agonists, cell-based qHTS assay with rat liver microsomes: qHTS cell viability counter screen (AID 1963580); also: nearly all actives have a fitted effect of over 45% in size
How it was run: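 Intracellular ATP, by CellTiter-Glo luminescence, defines viability. HCT-116 p53RE-bla cells, 4,000 per well, were compound-treated in the presence of rat liver microsomes and NADPH for 16 h at 37 C.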

[9] = p53 small molecule agonists, cell-based qHTS assay: qHTS cell viability counter screen (AID 1963581); also: nearly all actives have a fitted effect of over 45% in size
How it was run: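 p53RE-bla HCT-116 cells were exposed to compounds for 16 h at 37 C; after the beta-lactamase FRET read in the same wells, CellTiter-Glo was added and luminescence (intracellular ATP) read after 30 min at room temperature.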

[10] = p53 small molecule agonists, cell-based qHTS assay (AID 1963582; active = well fitted activation curve with a large enough effect in the signal ratio in the repeat runs, not every such curve was filed as active; the % refers to the signal ratio)
How it was run: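 p53RE-bla beta-lactamase reporter cells rested 5 h at 37 C/5% CO2, then received compounds in DMSO by pin transfer and were incubated 16 h at 37 C. LiveBLAzer B/G FRET substrate was loaded for 2 h at room temperature before fluorescence reading.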

[11] = target: 5-hydroxytryptamine receptor 2A (Homo sapiens) (UniProt P28223); assay: 5-hydroxytryptamine receptor 2A (HTR2A) small molecule antagonists, cell-based qHTS assay (AID 1963586); also: nearly all actives have a fitted effect of over 45% in size
Sequence of 5-hydroxytryptamine receptor 2A (Homo sapiens) (P28223 whole entry, looked up): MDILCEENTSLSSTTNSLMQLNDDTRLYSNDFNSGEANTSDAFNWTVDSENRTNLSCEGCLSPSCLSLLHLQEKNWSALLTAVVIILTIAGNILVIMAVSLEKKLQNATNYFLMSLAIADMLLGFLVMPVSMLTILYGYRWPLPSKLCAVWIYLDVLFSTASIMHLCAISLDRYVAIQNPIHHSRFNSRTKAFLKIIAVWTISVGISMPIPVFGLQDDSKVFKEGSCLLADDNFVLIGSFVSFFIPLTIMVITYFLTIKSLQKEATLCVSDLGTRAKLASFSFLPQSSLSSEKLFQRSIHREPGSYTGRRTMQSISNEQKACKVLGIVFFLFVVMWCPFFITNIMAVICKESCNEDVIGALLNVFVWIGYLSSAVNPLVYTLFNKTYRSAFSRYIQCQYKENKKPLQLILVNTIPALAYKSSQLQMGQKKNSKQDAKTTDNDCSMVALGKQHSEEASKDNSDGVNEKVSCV
How it was run: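 Antagonist-mode intracellular calcium assay: DOI (4 nM) added after 5 min compound pre-incubation at room temperature to dye-loaded HTR2A-CHO cells. Fluorescence followed for 3 min, sampled every second.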

[12] = target: 5-hydroxytryptamine receptor 2A (Homo sapiens) (UniProt P28223); assay: 5-hydroxytryptamine receptor 2A (HTR2A) small molecule agonists, cell-based qHTS assay (AID 1963587); also: nearly all actives have a fitted effect of over 30% in size
How it was run: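 Kinetic calcium-flux fluorescence (2 min, 1 sec intervals) after compound addition in agonist mode. HTR2A-CHO cells were cultured 18 h, then dye-loaded 1 h at 37 C.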

[13] = target: Muscarinic acetylcholine receptor M1 (Homo sapiens) (UniProt P11229); assay: Cholinergic receptor muscarinic 1 (CHRM1) small molecule antagonists, cell-based qHTS assay (AID 1963588); also: nearly all actives have a fitted effect of over 40% in size
Sequence of Muscarinic acetylcholine receptor M1 (Homo sapiens) (P11229 whole entry, looked up): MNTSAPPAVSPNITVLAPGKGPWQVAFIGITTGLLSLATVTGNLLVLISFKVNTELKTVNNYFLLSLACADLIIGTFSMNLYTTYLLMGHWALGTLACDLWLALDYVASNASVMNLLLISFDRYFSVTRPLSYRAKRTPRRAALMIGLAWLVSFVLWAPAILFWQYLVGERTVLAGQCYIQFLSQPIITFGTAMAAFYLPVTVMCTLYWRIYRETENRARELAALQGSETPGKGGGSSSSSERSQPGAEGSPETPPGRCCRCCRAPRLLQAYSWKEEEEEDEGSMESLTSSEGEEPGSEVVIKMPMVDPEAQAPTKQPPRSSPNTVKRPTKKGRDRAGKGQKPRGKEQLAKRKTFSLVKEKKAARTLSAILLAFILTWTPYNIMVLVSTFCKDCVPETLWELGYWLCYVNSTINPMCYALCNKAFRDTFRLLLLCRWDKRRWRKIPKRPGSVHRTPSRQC
How it was run: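 CHRM1-CHO calcium-flux assay, antagonist mode. Cells were seeded 18 h, dye-loaded 1 h at 37 C and given compound for 5 min at RT, then acetylcholine was added at 50nM. FDSS fluorescence was read 3 min; 15 concentrations, three runs.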

[14] = target: Muscarinic acetylcholine receptor M1 (Homo sapiens) (UniProt P11229); assay: Cholinergic receptor muscarinic 1 (CHRM1) small molecule agonists, cell-based qHTS assay (AID 1963589); also: nearly all actives have a fitted effect of over 35% in size
How it was run: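 CHO cells stably expressing human CHRM1, seeded 18 h at 37 C/5% CO2, dye-loaded 1 h at 37 C, then given compound in agonist mode; intracellular calcium fluorescence read kinetically at 1 s intervals. Fifteen concentrations, three independent runs.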

[15] = cAMP Responsive Elements (CRE) small molecule agonists, cell-based qHTS assay (AID 1963590)
How it was run: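 CRE-bla HEK 293T cells in DMEM with 10% dialyzed FBS, NEAA, pyruvate and 25 mM HEPES were plated 18 h at 37 C/5% CO2, then exposed to compounds in DMSO for 3 h before LiveBLAzer B/G FRET substrate addition.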

[16] = target: Beta-2 adrenergic receptor (Homo sapiens) (UniProt P07550); assay: Adrenergic beta2 receptor (ADRB2) small molecule antagonists, cell-based qHTS assay (AID 1963592); also: series mostly up to about 92 µM; nearly all actives have a fitted effect of over 50% in size
Sequence of Beta-2 adrenergic receptor (Homo sapiens) (P07550 whole entry, looked up): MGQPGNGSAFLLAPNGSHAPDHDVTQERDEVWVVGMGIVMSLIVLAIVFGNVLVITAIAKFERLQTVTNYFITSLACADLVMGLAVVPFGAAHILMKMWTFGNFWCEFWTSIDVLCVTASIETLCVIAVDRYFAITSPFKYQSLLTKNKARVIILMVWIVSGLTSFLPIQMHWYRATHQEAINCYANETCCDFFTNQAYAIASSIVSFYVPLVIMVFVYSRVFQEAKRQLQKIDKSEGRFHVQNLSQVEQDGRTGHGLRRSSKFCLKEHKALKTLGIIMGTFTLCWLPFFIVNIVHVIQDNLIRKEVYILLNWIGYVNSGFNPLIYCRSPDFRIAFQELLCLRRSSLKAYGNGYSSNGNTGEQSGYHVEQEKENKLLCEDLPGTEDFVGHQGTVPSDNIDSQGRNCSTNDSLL
How it was run: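 Cells (CHO, stable ADRB2 overexpression) incubated 18-20hr at 37C; compounds added from DMSO; agonist mix (1nM isoproterenol, 100uM IBMX, 25uM Ro-20-1724) added; 0.5hr RT; d2-cAMP and anti-cAMP-cryptate added; 1hr RT; 665/615 nm read.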

[17] = target: Beta-2 adrenergic receptor (Homo sapiens) (UniProt P07550); assay: Adrenergic beta2 receptor (ADRB2) small molecule agonists, cell-based qHTS assay (AID 1963593);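 also: CHO cells stably overexpressing human ADRB2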
How it was run: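 CHO cells stably over-expressing ADRB2 were plated overnight at 37C, then dosed with compounds plus a stimulation mix containing 100uM IBMX and 25uM Ro-20-1724 for 0.5hr at room temperature. cAMP was measured by HTRF competition, 1hr.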

[18] = target: D(2) dopamine receptor (Homo sapiens) (UniProt P14416); assay: Dopamine D2 receptor (DRD2) small molecule agonists, cell-based qHTS assay (AID 1963594); also: nearly all actives have a fitted effect of over 35% in size
Sequence of D(2) dopamine receptor (Homo sapiens) (P14416 whole entry, looked up): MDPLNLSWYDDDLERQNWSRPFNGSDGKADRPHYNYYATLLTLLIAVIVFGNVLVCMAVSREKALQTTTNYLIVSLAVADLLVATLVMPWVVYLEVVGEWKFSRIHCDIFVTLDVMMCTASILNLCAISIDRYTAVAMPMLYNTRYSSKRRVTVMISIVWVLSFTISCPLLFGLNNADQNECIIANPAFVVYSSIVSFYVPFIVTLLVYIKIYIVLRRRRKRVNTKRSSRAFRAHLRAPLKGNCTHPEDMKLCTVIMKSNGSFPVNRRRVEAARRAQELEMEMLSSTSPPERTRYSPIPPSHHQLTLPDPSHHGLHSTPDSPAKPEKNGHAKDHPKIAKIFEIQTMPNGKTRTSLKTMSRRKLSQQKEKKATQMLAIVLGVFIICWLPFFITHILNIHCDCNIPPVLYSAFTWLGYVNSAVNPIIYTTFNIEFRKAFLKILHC
How it was run: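 cAMP accumulation in DRD2-HEK293 cells measured by HTRF after 1 h detection; compounds added 10 min before NKH477 (200nM […]) forskolin-analogue stimulation, 30 min at room temperature, with Ro20-1724 present at 0.1 mM final.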

[19] = target: D(2) dopamine receptor (Homo sapiens) (UniProt P14416); assay: Dopamine D2 receptor (DRD2) small molecule antagonists, cell-based qHTS assay (AID 1963595; active = well fitted inhibition curve with a large enough effect in the signal ratio in the repeat runs, with a control signal flat; the % refers to the signal ratio)
How it was run: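 DRD2-HEK293; 0.1 mM Ro20-1724; cpd 10 min RT; NKH477 200 nM + quinpirole 12 nM, 30 min RT; HTRF cAMP (cAMP-d2/anti-cAMP cryptate), 665/620 nm ratio after 1 h.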

[20] = cAMP Responsive Elements (CRE) small molecule antagonists, cell-based qHTS assay (AID 1963591; active = well fitted inhibition curve with a large enough effect in the signal ratio in the repeat runs, not every such curve was filed as active; the % refers to the signal ratio)
How it was run: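 CRE-bla HEK293T cells were plated 18 h at 37 °C/5% CO2, pinned with compound in DMSO, then stimulated with NKH477 at 0.25 uM final for 3 h. LiveBLAzer B/G FRET substrate was added and plates incubated 2 h at room temperature.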

Measured: Potency

O=C(O)c1cc(Cl)ccc1Cl
not listed: [20]
inactive: all other assays above

CCC(C)c1ccc(O)cc1 (stereo not drawn)
not listed: [15] | [20]
inactive: all other assays above

COC(=O)C(Cl)C(=O)OC
not listed: [14]
inactive: all other assays above

COC(=O)C(Br)CBr (stereo not drawn)
not listed: [16] | [17]
inactive: all other assays above

CS(=O)(=O)NC(=O)c1cc(Oc2ccc(C(F)(F)F)cc2Cl)ccc1[N+](=O)[O-]
not listed: [6] | [14] | [17] | [18]
inactive: all other assays above

CCCCOCCOP(=O)(OCCOCCCC)OCCOCCCC
not listed: [8] | [17]
inactive: all other assays above

CC(C)OC(=O)Nc1ccccc1
not listed: [6] | [7] | [8] | [17]
inactive: all other assays above

Fc1cc(Br)ccc1CBr
not listed: [17]
inactive: all other assays above
